# SMN2 splice up – SMN2 splice variant enhancement. HEK293 SMN2-luciferase splicing reporter, luminescence, 30-36 h. Potency, µM (highest dose often 46.1 µM), inactives show at the top dose activity change, positive = activation, actives largely listed as activators. hit rate 2.8% among 210,000; also: % of control where 0% means no effect; nearly all actives have a fitted effect of over 55% in size
#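 qHTS luciferase splicing reporter: luminescence rises when SMN2 exon 7 is included in transfected HEK293 cells. Compound exposure lasted 30-36 h at 37C, with 4.5 mM final sodium butyrate as control, followed by a ONE-Glo read.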
# Rab9 promoter act – Rab9 promoter activation; AID 485297; Potency, µM (doses to about 9.22 µM), without a hit: at the highest dose activation, negative = inhibition, usual class: activators; Huh7 Rab9 promoter-luciferase reporter, luminescence, 24 h; hit rate 2.8% among 320,000; also: % of control where 0% means no effect; nearly all actives have a fitted effect of over 60% in size
#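 Cells were plated at 1500 per well in reduced-serum medium with 10% FBS and left 2 h. Compound in DMSO was then added for 24 h at 37 °C. Reporter signal was read by luminescence after 10 min with luciferase detection reagent.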
# ELG1 genotoxic – induces genotoxicity in HEK293T cells with luciferase-tagged ELG1 | HEK293T ELG1-luciferase reporter, luminescence, 16 h | Potency, µM (highest dose often 46 µM), for inactives: at the top dose activity change, positive = activation, most hits filed as activators | hit rate 1.3% among 330,000; also: % of control where 0% means no effect; nearly all actives have a fitted effect of over 60% in size
#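 Genotoxicity was scored as increased ELG1-luciferase reporter signal, measured by ONE-Glo luminescence (30 min, room temperature). Compound or vehicle exposure of the HEK293T reporter cells lasted 16 hr at 37°C.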
# FLuc counter – firefly luciferase modulation, counter-screen for miR-21 project | hit rate 6.9% among 360,000 | Potency, µM (top dose mostly 57.5 µM), for inactives: at the top dose activity change, negative = inhibition, usual class: inhibitors | P08659 | AID 588342 | purified FLuc, Km substrates, luminescence inhibition;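 also: plate controls were vehicle for no effect and reference inhibitor for full effect; nearly all actives have a fitted effect of over 55% in size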
# Target sequence (P08659 whole entry, looked up): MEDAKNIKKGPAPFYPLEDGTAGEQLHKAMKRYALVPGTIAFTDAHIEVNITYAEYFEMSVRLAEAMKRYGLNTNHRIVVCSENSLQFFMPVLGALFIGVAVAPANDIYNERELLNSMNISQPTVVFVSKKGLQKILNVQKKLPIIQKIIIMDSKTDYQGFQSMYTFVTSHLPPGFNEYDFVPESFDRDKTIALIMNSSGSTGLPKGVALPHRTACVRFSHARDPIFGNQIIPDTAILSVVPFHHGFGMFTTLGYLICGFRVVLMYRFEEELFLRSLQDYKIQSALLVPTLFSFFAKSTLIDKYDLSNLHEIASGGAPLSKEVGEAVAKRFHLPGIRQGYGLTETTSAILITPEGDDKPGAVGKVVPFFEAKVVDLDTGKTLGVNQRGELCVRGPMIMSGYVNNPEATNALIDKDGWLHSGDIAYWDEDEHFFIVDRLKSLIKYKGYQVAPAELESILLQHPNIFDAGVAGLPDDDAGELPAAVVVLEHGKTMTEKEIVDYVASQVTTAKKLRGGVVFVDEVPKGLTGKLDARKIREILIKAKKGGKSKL
#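 Purified P. pyralis luciferase, 10 nM final, with Km-level 10 uM D-luciferin and 10 uM ATP in 50 mM Tris acetate pH 7.5, 10 mM Mg acetate, 0.01% Tween-20, 0.05% BSA; 6-point qHTS titration about 60 µM downward; luminescence read.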
# KinaseGlo FLuc – blocks Kinase-Glo luciferase, a counter-screen artifact | Kinase-Glo luciferase, ATP luminescence, 8 min | Potency, µM (series often up to 38.3 µM), for the others: at the top dose activity change, negative = inhibition, actives largely listed as inhibitors | hit rate 0.28% among 200,000 | AID 1379; also: % is scaled to controls: 0 for no effect and ±100 for the full control effect; nearly all actives have a fitted effect of over 60% in size
#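 Kinase-Glo luciferase light output from ATP and luciferin was measured with 10 uM ATP, within the enzyme's linear range. Buffer: 50 mM imidazole pH 7.2, 50 mM KCl, 7 mM MgCl2, 0.01% Tween 20, 0.05% BSA; luminescence read after 8 min at ambient temperature.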
# NPC1 prom act – NPC1 promoter activation. Huh7 NPC1 promoter luciferase reporter, 24 h. Potency, µM (highest dose often 9.22 µM), for the others: at the top dose activation, usual class: activators. hit rate 2.4% among 320,000; also: % of control where 0% means no effect; nearly all actives have a fitted effect of over 60% in size
#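 Huh7 reporter cells (NPC1 promoter driving luciferase) are dosed with compound for 24 h at 37 °C, 5% CO2; luciferase detection reagent is then added and luminescence measured after 10 min at ambient temperature.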
# * = called active by the depositor; ? = inconclusive; nt = not tested or not shown; ! = not confirmed by another sample; [ ] = another dose, or the depositor's remark. Shown are actives, neighbours in structure and some others; about 7.5% of the full set was active somewhere. Calls follow the shape of the dose curve; as a rule, active = well fitted curve in the direction sought with a large enough effect; inconclusive = small, poorly fitted or top-dose-only effect, or another doubt; inactive = no such curve, though single readings can be large; an effect the other way counts as inactive or inconclusive. Potency is read from the fitted curve at half-maximal effect.
SMILES,SMN2 splice up,Rab9 promoter act,ELG1 genotoxic,FLuc counter,KinaseGlo FLuc,NPC1 prom act
O=C(Nc1ccc(NC(=O)c2ccco2)cc1)c1ccco1,nt,5%,16%,1%,nt,7%
Clc1c(-c2ccccc2)nnn1-c1ccccc1,10µM*,2.2µM*,8.2µM*,3.4µM*,-11%,2.2µM*
COc1ccc(C(=O)NCC(=O)Nc2cccc(S(=O)(=O)N3CCCC3)c2)cc1,nt,nt,3%,nt,nt,nt
CC1CCC(NC(=O)c2ccc3c(c2)N(Cc2ccccc2)C(=O)c2ccccc2S3(=O)=O)CC1 (stereo not given),2%,nt,nt,-8%,nt,nt
Cc1nc(-c2cc(-c3ccc(Cl)cc3)no2)cs1,nt,0.56µM*,?,1.2µM*,nt,1.1µM*
CCSc1ncc(/C=N/Nc2ccccc2)n1C,14µM*,?,18%,19µM*,4%,?
COc1cccc(/C=C/C(=O)Nc2ccc(OC)nc2)c1,1%[1.84 µM],25%,6%,11µM*,-4%,27%
Cc1cccc(C)c1-n1cccc1/C=C1/C(=N)N2C(=NC1=O)SN=C2S(C)(=O)=O,-37%,-3%,0%,24µM*,3%,-1%
CC(Cc1cccs1)NC(=O)Nc1ccc(Cl)cc1 (stereo not given),14%,?,5.6µM*,12µM*,-5%,?
CCOC(=O)C1=C(COC(=O)/C=C/c2ccc(OC)cc2OC)NC(=O)NC1C (stereo not given),nt,0%,-1%,?,nt,1%
O=C(Nc1nccs1)c1ccc2ccccc2n1,nt,?,?,3.4µM*,nt,4µM*
CSc1ncccc1C(=O)OCC(=O)c1[nH]c(C)c(C(C)=O)c1C,nt,-5%,4%,?,nt,-3%
Cc1cc(C)n(C(=O)c2cc3c(s2)CCCC3)n1,8%,8%,2%,24µM*,-10%,18%
CCOc1ccc2nc(NC(=O)Nc3ccccc3)sc2c1,11µM*,1.4µM*,?,0.85µM*,0%,?
O=C(COC(=O)c1ccccc1-n1cnnn1)c1ccc(F)c(F)c1,nt,13%,?,?,nt,14%
CC(C)c1nnc(SCC(=O)Nc2ccc3c(c2)OCCO3)n1C,nt,2%,4%,2%,nt,-8%
COc1ccc(OC)c(-c2cc(C(=O)N3CCCc4ccccc43)no2)c1,-7%,10%,-7%,2%,5%,-4%
Cc1c(C(=O)Nc2cc(F)ccc2F)sc2nc3n(c(=O)c12)CCCCC3,nt,1.6µM*,16µM*,-7%,nt,2.8µM*
CC(=O)N/N=C/c1cc(C)n(-c2ccc(Br)cc2)c1C,-13%,10%,0%,-18%,2%,5%
O=C(Nc1nccs1)c1ccc(COc2ccc(F)cc2)o1,15%,?,3%,15µM*,-3%,?
NC(=O)c1cc[n+](CC2=C(C(=O)O)N3C(=O)C(NC(=O)C(c4ccccc4)S(=O)(=O)[O-])C3SC2)cc1 (stereo not given),-10%,nt,nt,nt,-5%,nt
COC(=O)COc1ccc(NC(=O)c2ccco2)cc1,nt,3%,3%,24µM*,nt,-1%
Cc1ccc(OCc2cc(C(=O)N(C)CC3CCOCC3)no2)cc1C,nt,3.2µM*,?,12µM*,nt,2.8µM*
COC(=O)c1cc(NC(=O)c2cccc(F)c2)cc(C(=O)OC)c1,-11%,-7%,-5%,?,2%,-1%
Cc1cc(C)c(C)c(OCC(=O)O/N=C(\N)c2ccccn2)c1,-10%,-4%,0%,-9%,-2%,0%
COc1ccccc1-c1cc(C(=O)NCCN2CCOCC2)no1,-4%,-6%,5%,-18%,-6%,1%
Cc1ccc2cccc(OCCCOc3ccccc3F)c2n1,nt,13%,3%,19µM*,nt,-2%
NC(=O)C1CCN(C(=S)c2ccc(-c3ccc(Br)cc3)o2)CC1,8.9µM*,?,10µM*!,?,0%,?
COc1ccc(Oc2cnc3ccccc3n2)cc1,19%,3.5µM*,-3%,-10%,0%,?

# Bioassay records from PubChem.
